Source: ChEMBL document CHEMBL4888484, “Replenishing the malaria drug discovery pipeline: Screening and hit evaluation of the MMV Hit Generation Library 1 (HGL1) against asexual blood stage Plasmodium falciparum ,using a nano luciferase reporter read-out” (2022)
Screen size: about 4,800 compounds; about 420 (8.8%) showed an effect of 50% or more. For the sample, strong results were picked, then their nearest neighbours and some compounds at random.

Each molecule was assayed on Plasmodium falciparum (assay: Confirmatory screen in NF54 nanoGlo assay, in single point, at 2uM, 72h). Conditions: timepoint 72 hour.
Type: functional, Erythrocyte
In the case of `COc1ccc(C)cc1NC(=O)c1nn(-c2ccccc2)c2ccccc2c1=O`, the “% Inhibition” value is reported as 17%. For `CC(NC(=O)N1CCCCC1)(C(F)(F)F)C(F)(F)F`, the “% Inhibition” value was 7%. In the case of `O=C(Cn1cccc1-c1nc(-c2ccc(F)c(Br)c2)no1)N1CCc2ccccc2C1`, the “% Inhibition” value is reported as 1%. `O=C(Nc1ccc(OC2CCC2)c(F)c1)N1CC[C@H](O)C1` was tested, and the “% Inhibition” value was -2%. For `O=C(Cc1ccccc1)Nc1cccc2c1C(=O)N(c1ccccc1)C2=O`, the “% Inhibition” value was -14%. `Cc1cc(F)ccc1NC(=O)Cn1nc(C2CC2)c2c(C(F)F)cc(=O)[nH]c21` was tested, and the “% Inhibition” value was -4%. `Cn1ccc(NC(=O)c2cccc3ccccc23)n1` was tested, and the “% Inhibition” value was -8%. For `COc1ccc(S(=O)(=O)N2CCN(Cc3noc(CCC(=O)N(C)Cc4ccccc4)n3)CC2)cc1`, the “% Inhibition” value was -6%. For `O=C(c1ccccc1)N1N=C(C(F)(F)F)C2CCCCCC21O` (stereo unspecified), the “% Inhibition” value was -11%. With `COCc1cc(=O)n(CC(=O)NCc2ccccc2Cl)c(N2CCCC2)n1` the “% Inhibition” value was -11%. With `c1ccc2c(c1)ccc1oc(-c3ccn[nH]3)cc12` the “% Inhibition” value was -5%. For `CCn1nc(C(=O)N(C2CCCCC2)C2CC2)c2ccccc2c1=O`, the “% Inhibition” value was -10%. With `Cc1ccc(NC(=O)c2c(C)nc3sc(C(=O)NCc4ccccc4)c(N)c3c2-c2cccs2)c(C)c1` the “% Inhibition” value was 2%. With `C=CCNC(=S)NS(=O)(=O)c1ccc(Cl)cc1` the “% Inhibition” value was 3%. `Cc1c(C)n(C[C@H](O)Cn2c(C(F)(F)F)nc3ccccc32)c2c(Cl)cccc12` was tested, and the “% Inhibition” value was -6%. With `Cc1n[nH]c(C)c1NC(=O)C1=NO[C@@H](CNC(=O)OC(C)(C)C)C1` the “% Inhibition” value was 0%. In the case of `COc1cc(N)ccc1OCC(F)F`, the “% Inhibition” value is reported as 2%. With `C[N+]12CCCCC1C(OC(=O)C1(c3ccccc3)CCCC1)CCC2` (stereo unspecified) the “% Inhibition” value was 96%. With `Cc1ccc([C@@H]2C=C(C(=O)O)Nc3c(C(N)=O)nnn32)cc1` the “% Inhibition” value was -14%. `CC(C)c1cc(CN(Cc2cc(C(C)C)c(O)c(C(C)C)c2)C2CCCCC2)cc(C(C)C)c1O` was tested, and the “% Inhibition” value was 96%. For `O=C(C1CCCC2CCCCC21)N1CCN(c2ncccn2)CC1` (stereo unspecified), the “% Inhibition” value was -8%. In the case of `CN1CCC(N2CCC(CN(Cc3ccncc3)Cc3c(F)cccc3Cl)CC2)CC1`, the “% Inhibition” value is reported as 23%. `COC[C@H](NC(=O)c1cccc(F)c1Cl)C(N)=O` was tested, and the “% Inhibition” value was -8%. For `CC(=O)c1cccc(NC(=O)Cc2c(C)nc3nc(C4CCCCC4)nn3c2C)c1`, the “% Inhibition” value was 5%. `CCN(CCc1ccncc1)S(=O)(=O)c1ccc(N2C(=O)CCS2(=O)=O)cc1C` was tested, and the “% Inhibition” value was 6%. For `CC1NC2(C(=O)N(Cc3ccc(F)cc3)c3ccccc32)C2C(=O)N(c3cccc4ccccc34)C(=O)C12` (stereo unspecified), the “% Inhibition” value was 4%. In the case of `Cc1onc(C(=O)N2CCC3(CC2)CC[C@]3(C)O)c1Cn1cccn1`, the “% Inhibition” value is reported as -6%. In the case of `CC(CNc1ccccn1)N1CCOCC1C` (stereo unspecified), the “% Inhibition” value is reported as -5%. In the case of `CCOC(=O)c1cn(CC)c2cc(NC3CCCCC3)c(F)cc2c1=O`, the “% Inhibition” value is reported as 78%. For `O=C(Cc1c(Cl)cccc1Cl)N1CC[C@]2(CCOC2)C1`, the “% Inhibition” value was -8%. For `Cc1cccc(-n2c(-c3sc(Nc4ccccc4)nc3-c3ccccc3)nc3ccccc3c2=O)c1`, the “% Inhibition” value was 6%. For `Cc1c([C@@H](NCc2ncccc2O)C(C)C)oc2ccccc12`, the “% Inhibition” value was 99%. In the case of `Cc1ccc(/N=C(/Nc2ccc(Br)cc2)c2cc(C(C)(C)C)c(O)c(C(C)(C)C)c2)cc1`, the “% Inhibition” value is reported as -15%. In the case of `O=C(O)CC1(NC(=O)c2cc(Oc3ccccc3)ccn2)CCC1`, the “% Inhibition” value is reported as -7%. For `Cc1ccc(S(=O)(=O)N2CC[C@H](CC(=O)NCc3ccccc3)C2)c(C)c1`, the “% Inhibition” value was -17%. `c1csc(-c2noc(Cc3c[nH]c4ccccc34)n2)c1` was tested, and the “% Inhibition” value was 21%. In the case of `Cc1c(-c2nn3c(Cc4ccc(Cl)cc4)nnc3s2)cnn1-c1ccccc1`, the “% Inhibition” value is reported as -16%. With `Cc1ccc(S(=O)(=O)N2CCN(C(=O)N3CCOCC3)[C@@H]2C)cc1` the “% Inhibition” value was -8%. In the case of `COc1ccc(S(=O)(=O)N2CCC(c3cc(N)on3)CC2)cc1Cl`, the “% Inhibition” value is reported as 46%. For `COc1cc2c(cc1OC)[C@@H](NC(=O)c1cnc(C3(C)OCCO3)s1)CCCC2`, the “% Inhibition” value was 50%. In the case of `Cc1cc(C)c2nc(C)cc(Nc3ccc(O)cc3)c2c1`, the “% Inhibition” value is reported as 87%. `c1ccc(-c2noc(-c3ccc(NC4CCCCC4)nn3)n2)cc1` was tested, and the “% Inhibition” value was 55%. In the case of `COc1ccc(CC(=N)Nc2cc3cc(OC)c(OC)cc3c(Cc3ccc(OC)c(OC)c3)n2)cc1OC`, the “% Inhibition” value is reported as 80%. In the case of `COCCN(Cc1nc(C(=O)NC(C)C)cs1)C(=O)Nc1ccc(C(C)C)cc1`, the “% Inhibition” value is reported as 4%. `CCC[C@@]1(C)C(=O)NCCN1Cc1nnc(-c2ccc(Cl)cc2)n1C` was tested, and the “% Inhibition” value was -10%. `CCc1ccc(CN2CCC[C@H](c3ncc[nH]3)C2)nc1` was tested, and the “% Inhibition” value was 52%. `CCn1cc(NC(=O)CCn2ncc3c(Cl)cccc32)cn1` was tested, and the “% Inhibition” value was -6%. In the case of `COc1ccc(-c2nn3c(N4CCN(CC=Cc5ccccc5)CC4)cc(C)nc3c2C)cc1OC`, the “% Inhibition” value is reported as 55%. With `CCc1nc2cc(N3CCC(C(=O)Nc4ccc5c(c4)OCO5)CC3)cnc2nc1CC` the “% Inhibition” value was 61%. `O=C(CN1CCC[C@H]1C1CCCC1)NCC1CCCCC1` was tested, and the “% Inhibition” value was 27%. For `CCCN1CCN(CC(=O)Nc2sccc2C#N)c2cc(F)ccc21`, the “% Inhibition” value was 2%. `CCCCC12CN(S(=O)(=O)c3ccccc3)CC(C)(CN(S(=O)(=O)c3ccccc3)C1)C2=O` was tested, and the “% Inhibition” value was -5%. `COc1cccc(CNC(=O)CCC(=O)N(c2ccccc2)c2ccccc2)c1` was tested, and the “% Inhibition” value was 7%. With `CC(C)(CC(=O)O)CC(=O)Nc1ccc(Cc2nnc3ccccn23)cc1` the “% Inhibition” value was -4%. With `Cc1cccc(Nc2nc(-c3cnc(N4CCN(C)CC4)nc3C)cc(=O)[nH]2)c1` the “% Inhibition” value was -7%. In the case of `Cc1cccnc1NC(=O)OC(C)(C)C`, the “% Inhibition” value is reported as 0%. With `O=S(=O)(c1ccc(Cl)cc1)N1CCN(C2CCCC2)CC1` the “% Inhibition” value was 2%. `COc1nc(-c2cccc(C(=O)N3C[C@@H]4CC[C@H](C3)C(=O)N4)c2)ncc1F` was tested, and the “% Inhibition” value was 67%. In the case of `COc1ccc(CNC(=O)c2ccc(Cl)c(-n3c(C)nc4cccnc43)c2)c(OC)c1`, the “% Inhibition” value is reported as 2%. With `Cc1noc(C(C)(C)NC(=O)Nc2c[nH]nc2-c2nccs2)n1` the “% Inhibition” value was -7%. In the case of `COc1cc(OC)nc(-n2nc(C)cc2C(=O)Nc2ccc(Cl)cc2)n1`, the “% Inhibition” value is reported as 10%. For `O=C1CCC(=O)N1c1cnn(Cc2ccccc2)c1`, the “% Inhibition” value was 1%. `COc1ccc(CNC(=O)N2C[C@H](C)OC3(CCCCC3)C2)cc1OC(F)F` was tested, and the “% Inhibition” value was -8%. With `CC(C)OC(=O)N1C(=O)c2ccccc2NC1(C(F)(F)F)C(F)(F)F` the “% Inhibition” value was -22%. In the case of `O=C(O)Cc1sc(-c2ccc(Cl)cc2)nc1-c1ccc(Oc2ccccc2)cc1`, the “% Inhibition” value is reported as 0%. With `N=C(Cc1ccccc1)NOC(=O)c1cccc2ccccc12` the “% Inhibition” value was -11%.
